Assay results published in the OligoGym collection.

These sequences were tested against SECISBP2L (assay: pooled miR-30 sensor sort-seq; sequence = guide strand). Conditions: shRNA.
Further: reference of the scale not given here.

Row | Sequence | sensor-assay potency score (higher = more potent)
1 | TTGAAACCCATCTTCATCCTGT | 0.983
2 | TAGTGTGAAAAGAAGCTGCAGT | 0.417
3 | TATAACACACTTGATCTTGTTT | 0.0597
4 | TTCCTGGGAAACAATCTCCTGT | -0.00713
5 | TACGCTAACAGGAACCAGCTTG | -0.34
6 | TATAACATTATAGAGAGCCTCA | -0.0315
7 | TAGTCCAGTATCTTCCTGGGAA | -0.242
8 | TTGATCGACTATCAGGACCTGC | -0.0412
9 | TTGTTGAATATTCTCATCCTTA | -0.343
10 | TAGCTGAGGTAGTACTGCCTGT | -0.712
11 | TTGCTGTGAAGCATCTACCAGA | -0.408
12 | TTTCTGAATACTCTTGAGCTGT | -0.537

Each sequence was assayed against SECISBP2 in the same assay as above. Conditions: shRNA.

Row | Sequence | sensor-assay potency score (higher = more potent)
13 | TTGACATCTGCTGATAACTTGA | -0.133
14 | TTTGACTGTATCTTCTCACAGT | 0.358
15 | TAACATTTTTAGGATCTGCTGA | 0.162
16 | TTTTCTTCTTAAACAGAGCTTT | -0.323
17 | TTCACTGTCAAACTTTTGCTGA | -0.0289
18 | TTGAGAGCAAACACAAAGGGAA | -0.174
19 | TTTGTTGTAGGAAGGATCCGAA | -0.00971
20 | TTTGATAACACTGCAGCTGGTT | 0.27
21 | TTTCAAACTATTCTCAGCGTAA | -0.344
22 | TAACACAAGCATCCACTTCTTT | -0.191
23 | TTCGCTTATGGTAACCATCTGA | 0.0735
24 | TTGCAGTTCAGGAAAGTCCAGT | -0.458

Each sequence was assayed against SELL in the same assay as above. Conditions: shRNA.

Row | Sequence | sensor-assay potency score (higher = more potent)
25 | TAAATCTGTGTAATTGTCTCGG | 0.157
26 | TTAATCATTGAGAAACTTTTGT | -0.0417
27 | TTGTCTCGGCAGAATCTTCTAG | -0.184
28 | TCACTTGACAGGTTGGTTCTGG | 0.848
29 | TTTGACATATTGGACTAGGATT | -1.37
30 | TAGGATTTGACCAGATTCCAGA | -0.318
31 | TAATTGTCTCGGCAGAATCTTC | -1.3
32 | TTATTGATGATTTCTACACATT | -1.76
33 | TTCTCTTGGATTTCTTGCCTTT | 0.216
34 | TTGTATGGCAACTAAATCTGTG | -0.502
35 | TTCAGTAAGAGATTTGTTGGTT | 0.629
36 | TTGATATAGATCTCCACGCAGT | -0.218

Each sequence was assayed against SELO in the same assay as above. Conditions: shRNA.

Row | Sequence | sensor-assay potency score (higher = more potent)
37 | ATCTTCTGCAGGTAGTGCCTTT | -1.13
38 | TTTGGGATTACCATCATAGAAC | -1.22
39 | TTCGCTGCATAGAAACTCCCGG | 0.0168
40 | TTCCTCAGCACGTACTTCGGGT | -0.346
